Bioassay records (PubChem)
14-3-3g Raf = modulators of human 14-3-3 gamma - Raf peptide interaction; P61981; FP, 14-3-3gamma / TMR-pS259-Raf peptide binding; inhibition, % at 40 µM; 0.19% of 160,000 active; in the data active = inhibition above about 30%;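 also: 0% = protein plus tracer without compound and 100% = blank with tracer alone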
* hit, by the source's call. This is one part of a sample in which hits are shown more often than they occur.

SMILES	14-3-3g Raf
O=[N+]([O-])c1ccc(Cl)c2nonc12	-36.8
O=[N+]([O-])c1ccc(N2CCCC2)c2nonc12	199.7*
NC1=C(c2nc(-c3ccccc3)cs2)C(c2ccccc2)c2c(c3ccccc3oc2=O)O1 (centres undefined)	-3.5
O=[N+]([O-])c1ccc(N2CCCC2)c2ccccc12	-4.5
COc1ccc(Cl)cc1NC(=O)C1c2cc(OC)c(OC)cc2C(=O)N2CCCCC12 (centres undefined)	-6.3
